Tests used:
Test in all cases: PBM binding z-score (relative to random genomic background probes); higher = stronger binding; sequences stand for … in GC…GCGATTGACAGCGTAGAATGAAGG
[1] = system: PPARg:RXRa DBDmut IVT, anti-RXR (DBD mutation: RXRa K156A/R161A, NR concentration 270 nM, RXRa partner concentration 90 nM)
How it was run: (§1)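 Random background probes are the reference for binding z-scores. These scores derive from regression-normalized fluorescence on custom Agilent 4×180K protein-binding microarrays incubated 1 h with ligand-free nuclear receptor dimers. Binding was detected with antibodies against each partner (one per run).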

[2] = system: PPARg:RXRa IVT, anti-PPARg (NR concentration 270 nM, RXRa partner concentration 90 nM)
How it was run: as §1

[3] = system: PPARg DBDmut:RXRa IVT, anti-PPARg (DBD mutation: PPARg1 K132A/R137A, NR concentration 270 nM, RXRa partner concentration 90 nM)
How it was run: as §1

[4] = system: PPARg DBDmut IVT, anti-PPARg (DBD mutation: PPARg1 K132A/R137A, NR concentration 270 nM)
How it was run: as §1

[5] = system: PPARg homodimer (NR concentration 180 nM)
How it was run: as §1

[6] = system: PXR:RXRa (NR concentration 270 nM, RXRa partner concentration 90 nM)
How it was run: as §1

[7] = system: PXR homodimer (NR concentration 270 nM)
How it was run: as §1

[8] = system: RARa:RXR (NR concentration 270 nM, RXRa partner concentration 90 nM)
How it was run: as §1

[9] = system: RARa homodimer (NR concentration 270 nM)
How it was run: as §1

[10] = system: RARb:RXRa (NR concentration 270 nM, RXRa partner concentration 90 nM)
How it was run: as §1

[11] = system: RARb homodimer (NR concentration 270 nM)
How it was run: as §1

[12] = system: RARg:RXRa (NR concentration 270 nM, RXRa partner concentration 90 nM)
How it was run: as §1

[13] = system: RARg homodimer (NR concentration 270 nM)
How it was run: as §1

[14] = system: RXRa DBDmut IVT, anti-RXR (DBD mutation: RXRa K156A/R161A, NR concentration 90 nM)
How it was run: as §1

[15] = system: RXRa homodimer (NR concentration 180 nM)
How it was run: as §1

[16] = system: THRa:RXRa (NR concentration 90 nM, RXRa partner concentration 90 nM)
How it was run: as §1

[17] = system: THRa homodimer (NR concentration 90 nM)
How it was run: as §1

[18] = system: VDR homodimer (NR concentration 270 nM)
How it was run: as §1

Sequence | PBM binding z-score [1] | PBM binding z-score [2] | PBM binding z-score [3] | PBM binding z-score [4] | PBM binding z-score [5] | PBM binding z-score [6] | PBM binding z-score [7] | PBM binding z-score [8] | PBM binding z-score [9] | PBM binding z-score [10] | PBM binding z-score [11] | PBM binding z-score [12] | PBM binding z-score [13] | PBM binding z-score [14] | PBM binding z-score [15] | PBM binding z-score [16] | PBM binding z-score [17] | PBM binding z-score [18]
CCTCGGAGAACAGAAGGTCAGAGCTGTCCGCTTT | 0.0999 | -0.304 | -1.44 | -1.47 | 1.67 | 1.44 | 0.0963 | 1.92 | 0.634 | 2.42 | 2.93 | 2.11 | 1.99 | 0.355 | 2.01 | 1.77 | -0.175 | 0.014
ATATGTAGGTTACATCCGGGTCATTCAAGCTATG | 7.38 | 7.61 | 3.54 | 2.95 | 2.2 | 3.81 | 1.61 | 4.07 | 0.831 | 2.43 | 2.89 | 3.76 | 2.1 | 1.48 | 3.24 | 3.88 | 2.61 | 2.99
GGAACGAGGGCATACGAGTTGATAGCATGGCGAT | 2.9 | 1.74 | 0.174 | -0.54 | 0.0813 | 3.18 | 0.351 | 0.371 | -0.394 | 1.7 | 0.493 | 1.12 | 1.65 | 2.41 | 1.02 | 2.92 | -0.328 | 2.37
CGTCAAAGTTCAGGGTAACGTAACAGAAAGCAGC | 0.483 | 1.35 | 0.319 | 0.192 | 2.87 | 2.66 | 1.67 | 2.17 | 1.09 | 4.33 | 3.13 | 4.04 | 4.74 | 3.74 | 2.91 | 2.14 | 0.495 | 2.51
ACTAGTCGGTCAGCTGAGGTCACACACAATTCGG | 3.9 | 3.98 | 0.395 | 0.525 | 3.35 | 5.95 | 2.63 | 4.69 | 2.2 | 4.16 | 4.94 | 4.99 | 5.76 | 1.43 | 4.35 | 5.27 | 5.28 | 3.97
CCTGCTGGGTCATGGTCAGCTAATCTACAGTATG | 2.64 | 2.73 | -0.296 | 0.15 | 0.949 | 1.24 | -0.638 | 2.02 | -0.488 | 3.35 | 2.6 | 3.56 | 3.65 | 0.81 | 2.88 | 2.04 | 0.0617 | -0.0341
ATATGTAGGTTATCGGGTCAGTCAGTTTGCGCAT | 7.7 | 7.77 | 4.15 | 2.31 | 2.57 | 2.53 | 2.52 | 2.6 | 1.19 | 2.55 | 2.84 | 2.76 | 2.42 | 1.01 | 2.44 | 2.68 | 2.08 | 2.46
CTCGAAAGGTCGGTTGAGGTGTGTATACGGATAA | -0.0512 | 0.529 | 0.177 | -0.218 | 0.679 | 1.43 | 0.289 | 1.53 | -0.365 | 2.68 | 1.73 | 2.34 | 2.27 | 0.858 | 1.74 | 3.69 | -0.0744 | 0.415
CGTCCAAGGTCAAAGGTCAGTGCAGAGATGACGG | 3.55 | 5.49 | 1.33 | 1.29 | 4.31 | 7.08 | 2.79 | 9.23 | 3.59 | 5.77 | 5.5 | 8.65 | 8.11 | 4.2 | 10 | 4.76 | 3.26 | 4.12
CTCGACAGGTCGGTTGAGGTGAGTATACGGATAA | -0.656 | 0.236 | -0.149 | -0.718 | -0.0437 | 0.653 | -0.282 | 0.493 | -0.539 | 0.905 | 0.715 | 0.769 | 0.825 | -0.127 | 0.289 | 4.41 | 1.11 | 0.012
CGAACGAGGGCATGAGTTGATAGCAAATGCCGAT | 3.29 | 2.03 | -0.334 | -0.825 | -0.0859 | 0.562 | -0.209 | 0.5 | -0.431 | 2.11 | 0.843 | 1.54 | 2 | 2.58 | 1.17 | 1.48 | -0.132 | 2.02
GATCGGAGGACAAGGTCAGAGCTTTGTCCGTAGA | -0.00086 | 0.881 | -0.747 | -1.99 | 0.29 | 1.76 | -0.362 | 2.03 | -0.62 | 3.47 | 3.27 | 3.05 | 3.57 | 0.217 | 2.48 | 2.94 | 1.33 | 0.466
AGTCAAAATTCAGGACGAGGTAACGTAAAGCACG | -0.124 | 0.504 | 0.875 | 0.0968 | 0.59 | -0.0686 | 0.0838 | 0.591 | 0.657 | 0.118 | -0.0538 | 0.203 | 0.422 | -0.303 | 0.601 | 1.99 | 1.64 | 0.0292
GCTTCTAGGTCAGGTTGGTCAGCTAACGGGTACG | 6.57 | 5.9 | 1.46 | 0.392 | 1.61 | 0.562 | 0.241 | 1.26 | 0.169 | 3.53 | 2.86 | 2.88 | 3.68 | 0.783 | 1.08 | 2.47 | 1.63 | 0.679

Reference: the supplement of paper PMC6555819
